Rows were chosen to be rich in hits. Some 4.5% of all compounds tested hit in one or more screens of this group.
tim23-1 inh: growth inhibitors of tim23-1 mutant yeast, primary screen, luminescence, uHTS | AID 463212, 2010 | inhibition, % at 20 µM | actives 1.3% (n = 330,000) | S. cerevisiae tim23-1 growth, BacTiter-Glo luminescence, 24 h;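 active = growth inhibition of the mutant yeast at or above 50%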;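 also: temperature-sensitive mutant grown at 25 °C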
tim10-1 inh: growth inhibitors of tim10-1 mutant yeast, primary screen, luminescence, uHTS | S. cerevisiae tim10-1 ts strain growth, BacTiter-Glo, 24 h | inhibition, % at 20 µM | actives 2.2% (n = 330,000) | AID 463190, 2010;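 active = inhibition of at least 40%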;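 also: mutant grown at 25 °C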
TIM10 inh: growth inhibitors of isogenic TIM10 control yeast, primary screen, counter-screen for tim10-1 yeast inhibitor project, luminescence, uHTS. S. cerevisiae TIM10 strain growth, BacTiter-Glo luminescence, 24 h. actives 1.4% (n = 330,000). inhibition, % at 10 µM. AID 463195, 2010;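 active = inhibition of 40% or more at the single tested concentration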;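 also: wild-type TIM10 isogenic control strain grown at permissive 25 °C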
NALP3 yeast inh: NALP3 inflammasome inhibitors in reconstituted yeast, primary screen, luminescence, uHTS | inhibition, % at 10 µM | Yeast reconstituted NLRP3/ASC/caspase-1, beta-gal luminescence, 24 h | actives 0.39% (n = 330,000) | AID 2825, 2010;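 active = inhibition of 50% or more; inactive = inhibition below 50%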
SKKanGAS inh: S. pyogenes SKKanGAS growth inhibitors in kanamycin, primary screen, streptokinase expression inhibitor project, SKKanGAS strain, BacTiter-Glo luminescence; AID 1662, 2009; inhibition, % at 7.5 µM; actives 1.3% (n = 300,000); 6 h;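 active = mean replicate score, as percent of positive control median, at least 50; inconclusive = mean below 50 but one replicate at or above 50; inactive = mean and every replicate below 50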;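 also: strain carries kanamycin resistance gene driven by streptokinase promoter and grows in 40 µg/ml kanamycin; loss of luminescence reflects streptokinase promoter inhibition or plain growth inhibition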
PfHsp90 set2: growth inhibition of PfHsp90-expressing yeast, primary screen, antimalarial PfHsp90 inhibitor project, S. cerevisiae, BacTiter-Glo luminescence, single point, set 2; BacTiter-Glo ATP, 48 h; yeast lacking PDR1 and PDR3 efflux regulators; inhibition, % at 9.4 µM; actives 0.32% (n = 310,000); AID 504621, 2011;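 active = every replicate shows inhibition above about 80%, whatever the replicate mean, limit read from the data; inconclusive = mean inhibition reaches the set limit but some replicate falls short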
tim10-1 conf: growth inhibitors of tim10-1 mutant yeast, confirmation, single concentration, luminescence, S. cerevisiae; shares compounds with tim10-1 inh; inhibition, % at 20 µM; S. cerevisiae tim10-1 ts strain growth, BacTiter-Glo, 24 h; actives 56% (n = 7,400); AID 463213, 2010;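 active = inhibition of yeast growth at or above a set limit in either of two repeat tests at 20 µM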;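 also: tim10-1 mutant grown at permissive 25 °C to find synthetic lethal compounds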
Numbers stand for hits; n = inactive; u = inconclusive; x = not tested or not shown.

SMILES	tim23-1 inh	tim10-1 inh	TIM10 inh	NALP3 yeast inh	SKKanGAS inh	PfHsp90 set2	tim10-1 conf
Cc1ccc(C(=O)N2CCC3(CC2)Oc2ccc(F)cc2C(=O)C32CC(c3ccc(Cl)cc3)=NO2)s1 (stereo not given)	n	51	n	n	n	x	33
CCOC(=O)c1c(NC(=O)/C=C/c2ccc(C)o2)sc(C)c1C	n	46	n	n	n	n	n
COC(CN(C)C(=O)C1CCCN(S(=O)(=O)c2ccc3c(c2)oc(=O)n3C)C1)OC (stereo not given)	n	n	n	n	n	n	x
Cc1ccc(NS(=O)(=O)c2ccc(-c3coc(C)n3)cc2)c(Br)c1	n	57	n	n	n	n	n
CC(C)OC(=O)c1cc2ccccc2[nH]1	n	n	n	n	n	x	x
CC[C@]1(C(=O)OC)[C@H]2C(=O)N(C)C(=O)[C@H]2[C@H]2CN=C(SCc3ccc(C(=O)OC)cc3)N21	n	n	n	x	x	n	x
COc1ccc(CN2CCN(CCSc3ccc(C)cc3)CC2)c(OC)c1OC	n	n	n	n	n	n	x
Cc1sc(N)nc1-c1c(C)n(C)c2ccccc12	n	67.8	n	n	n	n	n
COC(=O)c1cccnc1-n1c(=O)c2cccnc2n(Cc2ccc(Cl)cc2)c1=O	n	49	n	n	n	x	37
CCCCOc1ccc(C(=O)NCC(=O)N2CCN(Cc3ccc4c(c3)OCO4)CC2)cc1	n	n	n	n	n	x	x
CCN(C1CCCCC1)S(=O)(=O)c1cc(C)ccc1OC	n	43	n	n	n	n	n
COC(=O)c1ccc(COc2ncnc3ccccc23)o1	n	n	n	n	n	n	x
CN(C)S(=O)(=O)c1cccc(NC(=O)CCCC2CCCCC2)c1	n	41	n	n	n	n	n
CCOC(=O)C1CCCN(C(=O)c2cc3cc4ccc(OC)cc4nc3o2)C1 (stereo not given)	n	n	n	n	n	n	x
CCc1ccc(NC(=S)N(Cc2ccccc2)Cc2ccccn2)cc1	n	48	n	n	n	x	35
Cc1cc(OCC(=O)N2CCc3ccccc3C2)c2c(-c3ccccc3)cc(=O)oc2c1	n	46	n	n	n	n	n
O=C(CN1CCOCC1)N/N=C/c1c(O)ccc2ccccc12	n	46	n	n	n	n	n
Cc1cc(C(=O)CCC(=O)NCC(=O)Nc2c(C)cccc2C)c(C)s1	n	n	n	n	x	n	x
CCN(CC)C(=O)c1nc[nH]c1C(=O)N(CC)CC	n	n	n	n	x	x	x
CCCC(=O)Nc1nc2ccc(OCC)cc2s1	n	42	n	n	n	n	n
CC(C)N(C(=S)Nc1cccc(C(F)(F)F)c1)C(C)c1ccccn1 (stereo not given)	n	43	n	n	n	x	n
O=C(Nc1cccc(S(=O)(=O)N2CCOCC2)c1)c1cnn2c(C(F)F)cc(-c3ccccc3)nc12	n	n	n	n	n	n	x
O=C(COC(=O)c1ccc([N+](=O)[O-])o1)Nc1cccc(S(=O)(=O)N2CCCCC2)c1	n	n	n	n	n	x	x
CCCCCc1nnc(NC(=O)c2ccc3nc[nH]c3c2)s1	n	n	n	n	x	n	x
Cc1ccc(-c2nn(CCC#N)cc2C=C(C#N)C#N)cc1	n	45	n	n	n	n	n
SMILES	tim23-1 inh	tim10-1 inh	TIM10 inh	NALP3 yeast inh	SKKanGAS inh	PfHsp90 set2	tim10-1 conf
Cc1nn(C)c(Cl)c1C(=O)NC(C(=O)O)c1ccccc1 (stereo not given)	n	n	n	n	n	n	x
O=C(OCC(=O)N1CCCc2ccccc21)c1ccc(S(=O)(=O)C(F)F)cc1	n	n	n	n	n	n	x
O=C(Cc1cccs1)N1CCN=C1SCc1ccccc1Cl	n	40	n	n	n	x	34
N#CCCCSc1nnc(CSc2nc3ccccc3s2)n1-c1ccccc1	n	n	n	n	n	n	x
O=C(CNC(=O)c1ccc(Br)o1)Nc1ccncc1	n	n	n	n	n	x	x
CCOC(=O)CSc1nc2ccc(N)cc2s1	n	n	n	n	n	n	x
CCCCCCC(=O)N(O)C1CC(=O)N(c2ccc(Br)cc2)C1=O (stereo not given)	n	42.1	n	n	n	118.9	n
Cc1ccc(C(O)P(=O)(OCCC(C)C)c2ccc(N(C)C)cc2)cc1 (stereo not given)	n	41	n	n	n	n	n
CCN(CC)S(=O)(=O)c1ccc(NC(=O)CCN2C(=O)C3CC=CCC3C2=O)cc1 (stereo not given)	n	n	n	n	x	n	x
COc1ccc(CCN(Cc2cc3ccc(C)cc3[nH]c2=O)C(C)=O)cc1OC	n	n	n	n	n	n	x
O=C(COc1ccc(Br)cc1Br)NC(=O)NC1CCCC1	n	n	n	n	n	n	x
Cc1coc(C)c1C(=O)CC1(O)C(=O)N(CCc2ccccc2)c2ccccc21 (stereo not given)	n	44	n	n	n	x	34
O=[N+]([O-])c1ccc(NC(=S)N2CCc3ccccc3C2)cc1	n	41	n	n	n	n	n
COc1ccccc1NC(CC(=O)c1ccccc1)C(=O)OCC(=O)c1ccc(Br)cc1 (stereo not given)	n	45	n	n	n	n	37
Cc1cc(N2CCN(c3ccccc3)CC2)n2cc(-c3ccccc3)nc2n1	n	n	n	n	n	n	x
O=C(NNC(=O)c1ccccc1[N+](=O)[O-])c1ccccc1[N+](=O)[O-]	n	n	n	n	x	n	x
CCOC(=O)c1sc(Nc2cccc(C)c2C)nc1C	n	43	n	n	n	x	32
Cc1ccc(C)c(NC(=S)NNC(=O)c2csc3c2CCC(C)C3)c1 (stereo not given)	n	44	n	n	n	n	34
C=CCn1c(=O)/c(=C/c2ccc(O)cc2)s/c1=C(/C#N)c1nnc2n1CCCCC2	n	n	n	n	x	n	x
Cc1cc(C)c(COc2ccc(/C=N/n3c(C)n[nH]c3=S)cc2)c(C)c1	n	41	n	n	u	n	n
CC(C)(C)C(=O)Nc1nnc(SCc2ccc(F)cc2)s1	n	49.9	n	n	n	x	44.3
CC(=O)Nc1cc2c(cc1[N+](=O)[O-])-c1ccccc1C2=NO	x	x	x	x	x	n	x
O=C(COC(=O)/C=C/c1cccc(Br)c1)NC1CCCCC1	n	n	n	n	x	n	x
COC(=O)c1cc(C(=O)NNC(=O)c2ccc3c(c2)OCO3)cc([N+](=O)[O-])c1	n	n	n	n	x	n	x

Assay outcomes (PubChem)
